Reference: PubChem BioAssay
Inconclusive results are not listed. Active and inactive are the calls of the source. Unless noted, the rule behind the calls is not given here.

Tests used:
[1] = yeast TOR pathway RPL19A-GFP modulators, primary screen, cell-based, S. cerevisiae, multiplex flow cytometry (AID 1862; in the data active = percent of DMSO control GFP below about 86%;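 note: lower values mimic rapamycin by blocking the RPL19A rise seen in DMSO cells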); conditions: S. cerevisiae RPL19A-GFP strain, flow cytometry fluorescence, 3 h; at 10 µM; stronger effect = lower value
[2] = modulators of MEP2-GFP levels in yeast, primary screen, S. cerevisiae, multiplex flow cytometry (AID 1867;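 active = GFP response, as percent of the DMSO control, above the screen-wide mean plus 3 SD, about 139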;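 note: median GFP channel fluorescence of barcode-gated MEP2-GFP cells measured by flow cytometry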); conditions: S. cerevisiae MEP2-GFP strain, 3 h, at 10 µM, stronger effect = higher value
[3] = modulators of CIT2-GFP expression in yeast, primary screen, S. cerevisiae, GFP fusion, multiplex flow cytometry (AID 1870;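 active = percent response above a set limit, the screen-wide mean plus 3 SD, cut at about 130% in these data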;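 note: barcoded CIT2-GFP strain pooled with four other GFP strains with rapamycin as positive control; median GFP fluorescence per well over plate mean of DMSO wells so 100% = DMSO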); conditions: 3 h, at 10 µM, stronger effect = higher value
[4] = modulators of LAP4-GFP expression in yeast, primary screen, S. cerevisiae, multiplex flow cytometry (AID 1873;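 active = GFP signal, as percent of the solvent control, above the screen mean plus 3 SD, about 149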); conditions: 3 h, at 10 µM, stronger effect = higher value
[5] = modulators of AGP1-GFP expression in yeast TOR pathway, primary screen, cell-based, multiplex flow cytometry, S. cerevisiae (AID 1887;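 active = GFP signal above the screen-wide mean plus 3 SD, that is over about 124.5% of the solvent control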;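 note: AGP1-GFP fusion strain of S. cerevisiae within a five-strain barcoded multiplex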); conditions: 3 h, at 10 µM, stronger effect = higher value
[6] = inhibitors of CD8+ T cell-vesicle binding, pilot screen, LFA-1/ICAM-1 modulator project, MLPCN validation set, flow cytometry (AID 2523;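 active = response below a set limit, under 55% cells CD8-positive and vesicle-bound, and CD8 cells' 90th-percentile brightness under 279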;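 for vesicle binding response: mean PE anti-B7-1 fluorescence of CD8+ cells relative to row control; 100% = QL9-loaded vesicles with DMSO vehicle in the same plate row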); conditions: 2C mouse CD8+ T cells, at 7 µM, stronger effect = lower value; double positive events: measured here: CD8+/vesicle+ event percentage
[7] = target: Integrin beta-1 (Homo sapiens) + Integrin alpha-4 (Homo sapiens) (UniProt P13612+P05556); assay: inhibition of HUTS-21 binding to VLA-4, pilot screen, VLA-4 allosteric modulator project, U937 cells, HUTS-21 mAb, flow cytometry, validation set (AID 2674;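 active = inhibition above 50%, about 3 SD of the validation set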;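 note: antibody binding induced by the VLA-4 ligand LDV present at three times its Kd; 0% = LDV ligand with antibody and no compound and 100% = antibody without LDV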); conditions: HUTS-21 LIBS mAb binding, at 6.7 µM, stronger effect = higher value
[8] = superoxide lowering in aged yeast cells, pilot screen, validation compound set (AID 2706;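 active = superoxide response below 65% of plate, a cut near 3 SD across the whole screen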;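 note: yeast exposed to compound for one week at 30 degrees C before staining; 100% = mean of all compound wells on the same plate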); conditions: S. cerevisiae aging, superoxide DHE fluorescence; at 10 µM; stronger effect = lower value
[9] = target: Beta-adrenergic receptor kinase 1 (Homo sapiens) (UniProt P25098); assay: GRK2 binders displacing RNA aptamer, biochemical, validation, human GRK2, bead flow cytometry (AID 488806;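 active = aptamer binding inhibition above 30%, about 3 SD of noise from non-fluorescent compounds; inactive = inhibition at or below 30%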); conditions: bead-bound GRK2, FAM-aptamer displacement, at 10 µM, stronger effect = higher value
Beta-adrenergic receptor kinase 1 (Homo sapiens), sequence (P25098 whole entry, looked up): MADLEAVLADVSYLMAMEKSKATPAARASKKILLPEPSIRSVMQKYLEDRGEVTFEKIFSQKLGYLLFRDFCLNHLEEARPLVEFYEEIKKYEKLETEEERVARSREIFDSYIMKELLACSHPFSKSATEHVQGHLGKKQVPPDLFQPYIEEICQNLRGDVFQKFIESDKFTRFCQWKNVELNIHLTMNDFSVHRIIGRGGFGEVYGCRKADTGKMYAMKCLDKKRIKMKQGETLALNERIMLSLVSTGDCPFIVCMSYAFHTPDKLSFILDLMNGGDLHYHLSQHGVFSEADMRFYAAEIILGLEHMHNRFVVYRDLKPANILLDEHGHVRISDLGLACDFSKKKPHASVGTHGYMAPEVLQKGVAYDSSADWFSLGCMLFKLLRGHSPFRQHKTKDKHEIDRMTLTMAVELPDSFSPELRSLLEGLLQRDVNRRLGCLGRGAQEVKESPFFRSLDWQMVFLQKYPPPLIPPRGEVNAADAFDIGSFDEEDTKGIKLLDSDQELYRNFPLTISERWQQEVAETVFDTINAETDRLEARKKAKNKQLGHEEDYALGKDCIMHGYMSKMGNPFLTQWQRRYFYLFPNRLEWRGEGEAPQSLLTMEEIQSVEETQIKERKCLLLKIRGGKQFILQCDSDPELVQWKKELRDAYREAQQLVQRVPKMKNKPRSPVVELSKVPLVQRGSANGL

[10] = target: Beta-2 adrenergic receptor (Homo sapiens) (UniProt P07550); assay: beta2AR agonists driving receptor internalization, pilot screen, cell-based, FAP fluorogen, flow cytometry, validation set (AID 504459;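 active = percent response above 42, roughly 3 SD of non-fluorescent test compounds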;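 note: agonist-driven loss of surface beta2AR via internalization measured by FAP dye flow cytometry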); conditions: Am2.2-beta2AR cells, FAP surface receptor flow cytometry; at 10 µM; stronger effect = higher value
Beta-2 adrenergic receptor (Homo sapiens), sequence (P07550 whole entry, looked up): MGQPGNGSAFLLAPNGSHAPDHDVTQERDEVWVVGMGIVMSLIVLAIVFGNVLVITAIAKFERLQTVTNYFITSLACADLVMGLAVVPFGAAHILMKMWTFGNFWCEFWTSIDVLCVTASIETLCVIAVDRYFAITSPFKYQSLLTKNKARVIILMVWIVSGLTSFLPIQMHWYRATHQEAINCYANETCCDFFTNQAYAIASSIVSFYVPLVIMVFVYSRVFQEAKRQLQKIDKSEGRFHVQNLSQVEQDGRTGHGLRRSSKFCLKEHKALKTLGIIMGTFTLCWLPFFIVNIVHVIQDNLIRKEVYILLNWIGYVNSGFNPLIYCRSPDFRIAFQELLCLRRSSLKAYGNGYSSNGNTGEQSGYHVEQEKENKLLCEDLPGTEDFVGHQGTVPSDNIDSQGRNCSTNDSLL

[11] = target: AP-2 complex subunit beta (Homo sapiens) (UniProt P63010); assay: inhibitors of arrestin peptide binding to AP2, pilot screen, biochemical, validation set, GST-AP2 beads, flow cytometry (AID 504541;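 active = inhibition above 54%, about 3 SD of non-fluorescent compounds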;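 note: AP2 carries R879A mutation and is captured from E. coli lysate; bead-bound FITC arrestin peptide fluorescence measuring arrestin peptide binding to AP2; 0% = DMSO wells and 100% = excess unlabeled arrestin peptide control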); conditions: FITC arrestin peptide, at 10 µM, stronger effect = higher value
AP-2 complex subunit beta (Homo sapiens), sequence (P63010 whole entry, looked up, one chain of several): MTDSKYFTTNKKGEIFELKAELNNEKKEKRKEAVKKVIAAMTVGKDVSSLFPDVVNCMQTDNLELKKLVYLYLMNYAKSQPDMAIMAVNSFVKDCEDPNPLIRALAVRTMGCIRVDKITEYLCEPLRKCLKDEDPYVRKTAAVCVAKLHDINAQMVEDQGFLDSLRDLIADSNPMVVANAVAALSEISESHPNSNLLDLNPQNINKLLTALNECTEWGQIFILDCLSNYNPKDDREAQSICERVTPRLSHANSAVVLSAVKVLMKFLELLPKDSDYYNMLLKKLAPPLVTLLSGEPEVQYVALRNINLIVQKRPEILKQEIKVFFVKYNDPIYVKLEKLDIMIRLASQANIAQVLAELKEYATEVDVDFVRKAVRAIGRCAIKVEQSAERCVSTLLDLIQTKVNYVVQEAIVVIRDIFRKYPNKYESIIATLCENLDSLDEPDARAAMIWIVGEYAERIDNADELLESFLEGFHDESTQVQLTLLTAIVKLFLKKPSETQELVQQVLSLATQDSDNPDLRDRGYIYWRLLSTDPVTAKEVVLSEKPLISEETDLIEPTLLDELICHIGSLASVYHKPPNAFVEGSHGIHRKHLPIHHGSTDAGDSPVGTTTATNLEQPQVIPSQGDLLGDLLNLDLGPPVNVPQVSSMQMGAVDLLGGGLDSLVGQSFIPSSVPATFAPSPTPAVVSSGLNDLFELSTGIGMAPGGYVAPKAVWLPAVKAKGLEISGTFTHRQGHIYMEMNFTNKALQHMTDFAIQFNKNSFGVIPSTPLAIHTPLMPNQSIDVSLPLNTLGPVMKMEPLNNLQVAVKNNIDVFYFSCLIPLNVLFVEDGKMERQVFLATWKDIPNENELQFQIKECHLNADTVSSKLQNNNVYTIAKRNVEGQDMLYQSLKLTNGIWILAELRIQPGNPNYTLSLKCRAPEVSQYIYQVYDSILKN

[12] = yeast V-ATPase proton transport modulators, S. cerevisiae, pHLuorin, HTS validation (AID 504600; in the data active = response above about 15%;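 note: plate controls were DMSO for no effect and reference compound for full effect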); conditions: S. cerevisiae pHLuorin cytosolic pH, at 10 µM, stronger effect = higher value
[13] = tested on: anti-desmoglein-3 scFv antibody binding to human DSG3; assay: inhibitors of anti-DSG3 scFv binding to DSG3, pilot screen, biochemical, validation compound set, bead-based, flow cytometry (AID 588368;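 active = binding below the plate cutoff, the plate median minus 3 SD, with a reading above zero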;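 note: signal is the median channel fluorescence of bead-bound GFP antibody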); conditions: Protein G beads, DSG3-Fc, scFv-GFP binding, at 10 µM, stronger effect = lower value
[14] = tested on: Botulinum neurotoxin type F light chain protease (Clostridium botulinum); assay: Botulinum neurotoxin type F light chain protease inhibition, multiplex microsphere flow cytometry, validation set (AID 588459); conditions: multiplex microsphere protease substrate cleavage assay, at 10 µM, stronger effect = higher value
[15] = target: Botulinum neurotoxin type A (Clostridium botulinum) (UniProt P0DPI0); assay: BoNT/A light chain protease inhibitors, biochemical, multiplex microsphere flow cytometry, validation set (AID 588460); conditions: at 10 µM, stronger effect = higher value
Botulinum neurotoxin type A (Clostridium botulinum), sequence (P0DPI0 whole entry, looked up): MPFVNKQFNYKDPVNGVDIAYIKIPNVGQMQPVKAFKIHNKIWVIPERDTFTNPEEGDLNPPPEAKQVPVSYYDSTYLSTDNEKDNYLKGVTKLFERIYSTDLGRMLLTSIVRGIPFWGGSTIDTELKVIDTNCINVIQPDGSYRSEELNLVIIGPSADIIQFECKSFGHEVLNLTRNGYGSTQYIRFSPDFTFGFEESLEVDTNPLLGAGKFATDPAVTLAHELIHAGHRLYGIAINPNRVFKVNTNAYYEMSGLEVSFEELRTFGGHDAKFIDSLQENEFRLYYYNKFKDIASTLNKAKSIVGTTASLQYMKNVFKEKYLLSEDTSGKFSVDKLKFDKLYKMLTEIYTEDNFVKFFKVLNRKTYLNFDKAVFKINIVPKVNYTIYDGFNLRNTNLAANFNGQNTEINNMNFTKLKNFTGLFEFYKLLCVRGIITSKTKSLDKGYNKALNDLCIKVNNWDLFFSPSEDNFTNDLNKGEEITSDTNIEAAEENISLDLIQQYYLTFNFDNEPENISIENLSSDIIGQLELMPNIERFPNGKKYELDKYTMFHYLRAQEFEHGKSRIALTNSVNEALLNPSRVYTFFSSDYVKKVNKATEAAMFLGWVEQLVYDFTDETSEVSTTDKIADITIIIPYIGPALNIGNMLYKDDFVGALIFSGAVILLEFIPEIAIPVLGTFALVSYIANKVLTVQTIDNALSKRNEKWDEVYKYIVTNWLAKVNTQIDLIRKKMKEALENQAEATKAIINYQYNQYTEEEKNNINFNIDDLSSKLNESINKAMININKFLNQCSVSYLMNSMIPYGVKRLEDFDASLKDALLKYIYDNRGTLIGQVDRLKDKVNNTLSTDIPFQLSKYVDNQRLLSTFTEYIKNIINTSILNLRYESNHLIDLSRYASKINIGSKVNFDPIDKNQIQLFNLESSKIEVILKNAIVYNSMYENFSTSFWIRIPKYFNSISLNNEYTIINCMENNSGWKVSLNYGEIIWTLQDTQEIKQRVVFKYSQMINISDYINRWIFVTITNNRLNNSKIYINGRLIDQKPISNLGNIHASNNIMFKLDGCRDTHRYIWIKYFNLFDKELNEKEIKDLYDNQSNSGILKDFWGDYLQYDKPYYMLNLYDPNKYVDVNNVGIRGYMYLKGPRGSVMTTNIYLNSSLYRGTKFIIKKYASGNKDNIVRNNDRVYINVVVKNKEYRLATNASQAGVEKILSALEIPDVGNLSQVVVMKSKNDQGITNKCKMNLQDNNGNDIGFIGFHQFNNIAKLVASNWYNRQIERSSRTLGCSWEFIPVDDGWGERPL

[16] = target: Lethal factor (Bacillus anthracis) (UniProt P15917); assay: Lethal factor protease inhibitors, Bacillus anthracis, multiplex microsphere cleavage assay, validation set (AID 588461); conditions: flow cytometry, at 10 µM, stronger effect = higher value
Lethal factor (Bacillus anthracis), sequence (P15917 whole entry, looked up): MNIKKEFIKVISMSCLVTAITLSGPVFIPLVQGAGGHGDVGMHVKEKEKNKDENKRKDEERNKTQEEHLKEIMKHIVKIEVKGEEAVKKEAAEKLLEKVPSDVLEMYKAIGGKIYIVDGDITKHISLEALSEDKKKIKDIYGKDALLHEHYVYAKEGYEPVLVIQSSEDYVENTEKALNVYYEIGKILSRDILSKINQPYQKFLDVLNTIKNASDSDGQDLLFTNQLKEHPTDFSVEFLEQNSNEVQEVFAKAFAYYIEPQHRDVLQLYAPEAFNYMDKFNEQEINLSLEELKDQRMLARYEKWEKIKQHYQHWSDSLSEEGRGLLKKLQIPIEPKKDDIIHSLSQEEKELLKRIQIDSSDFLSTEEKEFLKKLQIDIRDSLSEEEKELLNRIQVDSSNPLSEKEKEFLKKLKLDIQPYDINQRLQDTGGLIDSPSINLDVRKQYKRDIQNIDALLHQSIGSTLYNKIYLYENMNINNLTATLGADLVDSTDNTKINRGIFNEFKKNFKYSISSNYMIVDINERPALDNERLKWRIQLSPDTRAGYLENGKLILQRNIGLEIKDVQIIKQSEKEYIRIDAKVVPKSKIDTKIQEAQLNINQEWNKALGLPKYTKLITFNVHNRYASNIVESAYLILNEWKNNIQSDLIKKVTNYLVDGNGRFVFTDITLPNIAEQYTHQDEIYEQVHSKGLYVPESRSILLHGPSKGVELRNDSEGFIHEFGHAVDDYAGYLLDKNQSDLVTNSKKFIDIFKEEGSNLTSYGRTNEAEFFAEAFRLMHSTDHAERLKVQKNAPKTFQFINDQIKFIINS

[17] = inhibitors of fungal efflux pumps CDR1, CDR2, MDR1, pilot screen, validation compound set, multiplex, phenotypic (AID 588506;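 active = efflux inhibition above 0.42, the validation set average plus 4 SD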;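 note: Nile Red retained in cells so higher fluorescence means more efflux inhibition; 0 = negative control wells and 1 = enniatin B 25 µM full block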); conditions: S. cerevisiae pump-expressing triplex, Nile Red efflux flow cytometry; at 10 µM; stronger effect = higher value
[18] = target: ATP-binding cassette sub-family B member 6 (Homo sapiens) (UniProt Q9NP58); assay: ABCB6 transporter inhibitors, pilot screen, K562-ABCB6 cells, flow cytometry, validation set (AID 588550;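 active = inhibition above the screen-wide mean plus 3 SD, about 51%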;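 note: 0% = DMSO wells and 100% = benzethonium chloride 70 µM positive control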); conditions: K562-ABCB6 porphyrin accumulation, 1 h, at 10 µM, stronger effect = higher value
ATP-binding cassette sub-family B member 6 (Homo sapiens), sequence (Q9NP58 whole entry, looked up): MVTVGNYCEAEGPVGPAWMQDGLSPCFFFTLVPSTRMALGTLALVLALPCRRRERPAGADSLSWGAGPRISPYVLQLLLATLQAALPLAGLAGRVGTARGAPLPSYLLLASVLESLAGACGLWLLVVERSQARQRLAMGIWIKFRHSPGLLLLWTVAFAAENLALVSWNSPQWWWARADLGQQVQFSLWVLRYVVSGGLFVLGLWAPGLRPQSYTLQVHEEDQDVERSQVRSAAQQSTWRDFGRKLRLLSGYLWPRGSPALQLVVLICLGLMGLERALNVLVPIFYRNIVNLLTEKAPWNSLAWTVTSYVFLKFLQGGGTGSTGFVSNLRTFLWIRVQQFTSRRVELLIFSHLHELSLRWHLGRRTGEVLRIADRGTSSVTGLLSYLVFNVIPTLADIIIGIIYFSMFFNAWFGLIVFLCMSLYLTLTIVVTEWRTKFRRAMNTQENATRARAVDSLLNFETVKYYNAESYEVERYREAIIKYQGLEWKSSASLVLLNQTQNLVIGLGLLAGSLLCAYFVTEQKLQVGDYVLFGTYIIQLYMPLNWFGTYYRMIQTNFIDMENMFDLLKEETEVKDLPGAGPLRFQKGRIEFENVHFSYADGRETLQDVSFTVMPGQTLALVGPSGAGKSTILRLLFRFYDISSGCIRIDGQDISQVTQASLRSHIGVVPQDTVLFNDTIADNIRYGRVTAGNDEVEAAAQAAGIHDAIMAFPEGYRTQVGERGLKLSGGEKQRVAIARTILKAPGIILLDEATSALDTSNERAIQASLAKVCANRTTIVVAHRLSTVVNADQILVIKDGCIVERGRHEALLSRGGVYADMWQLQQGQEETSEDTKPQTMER

[19] = promoters of myeloid differentiation in arrested cells, primary screen, cell-based, GFP/MAC1 double positive, flow cytometry, validation set (AID 588685;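 active = differentiation response of at least 50%, scaled between solvent and reference control, from cells with both markers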;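 note: compound exposure lasts four days before antibody staining and flow analysis; 0% = DMSO wells and 100% = 5 µM fulvestrant positive control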); conditions: ER-HoxA9 marrow cells, stronger effect = higher value

O=c1cccc2n1C[C@H]1C[C@@H]2CN2CCCC[C@@H]12
inactive: percent of DMSO control GFP [1] 97.6% | GFP response vs DMSO [2] 111% | percent response of DMSO control [3] 94.8% | GFP response vs DMSO [4] 118% | GFP response, % of DMSO [5] 98.1% | vesicle binding response [6] 124% | inhibition [7] -9.98% | superoxide response (% of plate) [8] 100% | aptamer binding inhibition [9] -2% | response [10] 2.05% | inhibition [11] -2.4% | response [12] -3.47% | binding (% of control) [13] 101% | inhibition [14] -0.6% | inhibition [15] -0.2% | inhibition [16] -7.3% | efflux inhibition (fraction of control) [17] -0.03 | inhibition [18] 4% | differentiation response [19] -24.8%
61.7%: double positive events [6]

CC(=O)c1ccc(-c2ccccc2)cc1
inactive: percent of DMSO control GFP [1] 97% | GFP response vs DMSO [2] 120% | percent response of DMSO control [3] 110% | GFP response vs DMSO [4] 84.7% | GFP response, % of DMSO [5] 103% | vesicle binding response [6] 339% | inhibition [7] -15.8% | superoxide response (% of plate) [8] 96.8% | aptamer binding inhibition [9] -3% | response [10] 9.21% | inhibition [11] -0.36% | response [12] 1% | binding (% of control) [13] 108% | inhibition [14] -2.6% | inhibition [15] -1.2% | inhibition [16] -1.9% | efflux inhibition (fraction of control) [17] -0.06 | inhibition [18] 14% | differentiation response [19] 4.91%
63.6%: double positive events [6]

NNC(=O)c1ccc(Cl)cc1
inactive: percent of DMSO control GFP [1] 102% | GFP response vs DMSO [2] 103% | percent response of DMSO control [3] 104% | GFP response vs DMSO [4] 102% | GFP response, % of DMSO [5] 102% | vesicle binding response [6] 114% | inhibition [7] 0.25% | superoxide response (% of plate) [8] 88.1% | aptamer binding inhibition [9] -2% | response [10] 7.16% | inhibition [11] 3.28% | response [12] 3.19% | binding (% of control) [13] 98.7% | inhibition [14] -1.9% | inhibition [15] 0.4% | inhibition [16] 6.8% | efflux inhibition (fraction of control) [17] -0.36 | inhibition [18] -3% | differentiation response [19] 2.74%
56.2%: double positive events [6]

CCn1ccnc1CN1CCCC(C(=O)c2cc(F)ccc2OC)C1 (stereo not given)
inactive: percent of DMSO control GFP [1] 100% | GFP response vs DMSO [2] 93% | percent response of DMSO control [3] 96.7% | GFP response vs DMSO [4] 99.9% | GFP response, % of DMSO [5] 102% | vesicle binding response [6] 125% | inhibition [7] -3.16% | superoxide response (% of plate) [8] 96.9% | aptamer binding inhibition [9] 2% | response [10] -6.87% | inhibition [11] 18.6% | response [12] 1.54% | binding (% of control) [13] 98.4% | inhibition [14] 0.8% | inhibition [15] -1.2% | inhibition [16] -1.6% | efflux inhibition (fraction of control) [17] -0.21 | inhibition [18] 3% | differentiation response [19] -8.8%
61.5%: double positive events [6]

c1ccc2c(c1)Nc1ccccc1S2
61.9%: double positive events [6]
inactive: percent of DMSO control GFP [1] 92.8% | GFP response vs DMSO [2] 139% | percent response of DMSO control [3] 95.2% | GFP response vs DMSO [4] 81.4% | GFP response, % of DMSO [5] 84.7% | vesicle binding response [6] 121% | inhibition [7] 12.3% | superoxide response (% of plate) [8] 81.7% | aptamer binding inhibition [9] 2% | response [10] 1.66% | inhibition [11] 9.01% | response [12] -2.45% | binding (% of control) [13] 100% | inhibition [14] -1.5% | inhibition [15] 0.5% | inhibition [16] -2.6% | efflux inhibition (fraction of control) [17] 0.27 | inhibition [18] 9% | differentiation response [19] 1.64%

[N-]=[N+]=CC(=O)OC[C@H](N)C(=O)O
64.4%: double positive events [6]
inactive: percent of DMSO control GFP [1] 102% | GFP response vs DMSO [2] 102% | percent response of DMSO control [3] 100% | GFP response vs DMSO [4] 109% | GFP response, % of DMSO [5] 110% | vesicle binding response [6] 133% | inhibition [7] 12.5% | superoxide response (% of plate) [8] 97.4% | aptamer binding inhibition [9] 5% | response [10] -13% | inhibition [11] 4.06% | response [12] 2.12% | binding (% of control) [13] 92.8% | inhibition [14] 2.7% | inhibition [15] 1.2% | inhibition [16] 2.3% | efflux inhibition (fraction of control) [17] -0.13 | inhibition [18] 5% | differentiation response [19] 0.92%

NC(=O)CN1CCCC1=O
54.5%: double positive events [6]
inactive: percent of DMSO control GFP [1] 95% | GFP response vs DMSO [2] 113% | percent response of DMSO control [3] 118% | GFP response vs DMSO [4] 73.2% | GFP response, % of DMSO [5] 91% | vesicle binding response [6] 191% | inhibition [7] 3.55% | superoxide response (% of plate) [8] 95.8% | aptamer binding inhibition [9] -4% | response [10] -20.5% | inhibition [11] -5.52% | response [12] 0.81% | binding (% of control) [13] 105% | inhibition [14] 1.5% | inhibition [15] 0.4% | inhibition [16] 1.1% | efflux inhibition (fraction of control) [17] -0.09 | inhibition [18] 4% | differentiation response [19] -1.64%

C[C@H]1CC[C@@]2(C)[C@@H](CC[C@@H]3[C@@H]2CC[C@]2(C)[C@@H](O)CC[C@@H]32)C1
61%: double positive events [6]
inactive: percent of DMSO control GFP [1] 99.9% | GFP response vs DMSO [2] 103% | percent response of DMSO control [3] 92% | GFP response vs DMSO [4] 137% | GFP response, % of DMSO [5] 102% | vesicle binding response [6] 376% | inhibition [7] 6.4% | superoxide response (% of plate) [8] 97.5% | aptamer binding inhibition [9] 0% | response [10] 8.67% | inhibition [11] -8.56% | response [12] 1.08% | binding (% of control) [13] 99.5% | inhibition [14] 2% | inhibition [15] 1.1% | inhibition [16] -4.7% | efflux inhibition (fraction of control) [17] -0.03 | inhibition [18] -3% | differentiation response [19] -8.8%
